# Test results: PubChem BioAssay
# Activity calls are given as the source filed them. Unless noted, the rule behind the calls is not given here.
# Experiments:
# [1] = compounds binding Alexa647 anti-His antibody – biochemical, small-molecule microarray, 635 nm fluorescence, artefact control for SMM control protein annotation, primary screen (AID 1128); settings: higher = more signal;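 note: score merges feature fluorescence with signal-to-noise for each printed compound spot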
# [2] = test system: Human papillomavirus type 1a E7 protein (residues 1-88); assay: HPV1a E7 small-molecule binders, primary screen, biochemical, small-molecule microarray, residues 1-88, 635 nm (AID 1129); settings: small-molecule microarray binding, fluorescence 635 nm; higher = more signal
# [3] = molecular target: Focal adhesion kinase 1 (Homo sapiens) (UniProt Q05397); assay: PTK2 protein binding on printed compound slides – biochemical, small-molecule microarray, 635/667 nm fluorescence, BSA, DTT, primary screen (AID 1130); settings: 635 nm fluorescence, higher = more signal;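 note: composite of spot emission at 667 nm and signal to noise over triplicate slides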
# Focal adhesion kinase 1 (Homo sapiens), sequence (Q05397 whole entry, looked up): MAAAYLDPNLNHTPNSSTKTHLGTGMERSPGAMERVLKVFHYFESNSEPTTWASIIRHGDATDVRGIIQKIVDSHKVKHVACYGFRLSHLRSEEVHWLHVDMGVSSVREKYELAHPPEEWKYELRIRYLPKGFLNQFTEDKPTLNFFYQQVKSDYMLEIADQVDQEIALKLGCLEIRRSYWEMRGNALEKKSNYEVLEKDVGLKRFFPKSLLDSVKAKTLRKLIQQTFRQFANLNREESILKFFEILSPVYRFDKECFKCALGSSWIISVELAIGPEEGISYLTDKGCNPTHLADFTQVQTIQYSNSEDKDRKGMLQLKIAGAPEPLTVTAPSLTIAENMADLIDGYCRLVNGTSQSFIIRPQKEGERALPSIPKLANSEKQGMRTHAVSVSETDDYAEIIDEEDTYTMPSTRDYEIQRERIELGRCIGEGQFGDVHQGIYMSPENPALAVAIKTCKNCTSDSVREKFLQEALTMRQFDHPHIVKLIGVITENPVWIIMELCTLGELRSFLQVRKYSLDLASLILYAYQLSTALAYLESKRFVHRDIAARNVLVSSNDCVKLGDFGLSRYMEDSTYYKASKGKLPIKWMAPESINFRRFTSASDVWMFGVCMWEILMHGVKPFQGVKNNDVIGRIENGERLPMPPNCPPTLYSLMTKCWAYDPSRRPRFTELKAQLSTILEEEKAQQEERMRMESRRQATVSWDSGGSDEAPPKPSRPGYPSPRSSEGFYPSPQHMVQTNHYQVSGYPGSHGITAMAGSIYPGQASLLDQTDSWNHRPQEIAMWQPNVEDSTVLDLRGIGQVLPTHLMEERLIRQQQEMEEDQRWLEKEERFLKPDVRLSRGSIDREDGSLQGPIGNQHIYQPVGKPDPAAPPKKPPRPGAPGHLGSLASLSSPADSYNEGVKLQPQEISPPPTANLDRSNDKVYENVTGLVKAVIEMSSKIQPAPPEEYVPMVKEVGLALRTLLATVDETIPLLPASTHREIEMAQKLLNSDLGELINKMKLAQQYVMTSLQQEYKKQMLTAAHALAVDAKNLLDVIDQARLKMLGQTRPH
# [4] = test system: Fibrinogen (Alexa647-labelled); assay: Alexa647-fibrinogen binding to printed small molecules – biochemical, small-molecule microarray, 635/667 nm fluorescence, artefact control for SMM control-protein annotation, profiling panel (AID 1131); settings: fibrinogen-A647 binding fluorescence, higher = more signal;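 note: z-score merges 667 nm fluorescence with per-spot signal-to-noise over triplicate slides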
# [5] = molecular target: Follistatin (Homo sapiens) (UniProt P19883); assay: FST protein binding to printed compounds – biochemical, small-molecule microarray, 635/667 nm fluorescence, primary screen (AID 1132); settings: 635 nm fluorescence, higher = more signal
# Follistatin (Homo sapiens), sequence (P19883 whole entry, looked up): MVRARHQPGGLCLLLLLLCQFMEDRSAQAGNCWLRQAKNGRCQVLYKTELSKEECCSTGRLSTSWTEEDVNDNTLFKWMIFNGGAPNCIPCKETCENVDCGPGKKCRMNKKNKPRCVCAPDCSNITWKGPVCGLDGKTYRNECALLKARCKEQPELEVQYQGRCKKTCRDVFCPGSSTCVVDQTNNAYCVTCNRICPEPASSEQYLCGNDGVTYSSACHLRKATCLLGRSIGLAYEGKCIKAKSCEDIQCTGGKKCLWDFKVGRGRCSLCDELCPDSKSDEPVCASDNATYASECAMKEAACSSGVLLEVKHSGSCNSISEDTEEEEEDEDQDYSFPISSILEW
# [6] = molecular target: Fibroblast growth factor 2 (Homo sapiens) (UniProt P09038); assay: basic fibroblast growth factor binding to printed compounds – biochemical, small-molecule microarray, 635/667 nm fluorescence, primary screen (AID 1133); settings: FGF2, fluorescence 635/667, higher = more signal
# Fibroblast growth factor 2 (Homo sapiens), sequence (P09038 whole entry, looked up): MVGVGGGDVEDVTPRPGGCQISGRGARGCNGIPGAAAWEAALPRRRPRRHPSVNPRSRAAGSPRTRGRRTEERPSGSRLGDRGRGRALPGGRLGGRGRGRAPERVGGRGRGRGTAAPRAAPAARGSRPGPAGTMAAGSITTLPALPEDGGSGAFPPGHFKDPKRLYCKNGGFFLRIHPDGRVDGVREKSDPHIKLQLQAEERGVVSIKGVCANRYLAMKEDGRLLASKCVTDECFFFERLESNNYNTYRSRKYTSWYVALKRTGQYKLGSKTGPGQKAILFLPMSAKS
# [7] = JC-1 mitochondrial potential readout, lung cancer cells – cell-based, A549, JC-1 fluorescence, basal, 24 h, 100 nL, profiling panel (AID 1138); settings: higher = more signal;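 note: A549 lung adenocarcinoma cells under basal conditions with no added stimulus; test concentration not given here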
# Lefty1 = Lefty1 protein binding to printed compounds – biochemical, small-molecule microarray, 635/667 nm fluorescence, primary screen (AID 1139); settings: fluorescence 635/667, higher = more signal
# [8] = test system: wheat germ agglutinin (Triticum aestivum), Alexa647-labelled; assay: Alexa647-WGA lectin binding to printed small molecules – biochemical, small-molecule microarray, 635/667 nm fluorescence, artefact control for SMM control-protein annotation, profiling panel (AID 1140); settings: WGA-A647 binding, 635 nm fluorescence, higher = more signal;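 note: score merges 667 nm feature emission with signal to noise over triplicate slides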
# [9] = molecular target: Luciferin 4-monooxygenase (Photinus pyralis) (UniProt P08659); assay: inhibition of purified Photinus pyralis luciferase – biochemical, luminescence, purified enzyme, 2006 set, primary screen (AID 1141); settings: purified firefly luciferase, SteadyGlo luminescence, 30 min; higher = more signal, called active from +8 up or from −8 down;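 note: cell-free assay with purified firefly luciferase at 100 ng per well in PBS; test concentration not given here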
# Luciferin 4-monooxygenase (Photinus pyralis), sequence (P08659 whole entry, looked up): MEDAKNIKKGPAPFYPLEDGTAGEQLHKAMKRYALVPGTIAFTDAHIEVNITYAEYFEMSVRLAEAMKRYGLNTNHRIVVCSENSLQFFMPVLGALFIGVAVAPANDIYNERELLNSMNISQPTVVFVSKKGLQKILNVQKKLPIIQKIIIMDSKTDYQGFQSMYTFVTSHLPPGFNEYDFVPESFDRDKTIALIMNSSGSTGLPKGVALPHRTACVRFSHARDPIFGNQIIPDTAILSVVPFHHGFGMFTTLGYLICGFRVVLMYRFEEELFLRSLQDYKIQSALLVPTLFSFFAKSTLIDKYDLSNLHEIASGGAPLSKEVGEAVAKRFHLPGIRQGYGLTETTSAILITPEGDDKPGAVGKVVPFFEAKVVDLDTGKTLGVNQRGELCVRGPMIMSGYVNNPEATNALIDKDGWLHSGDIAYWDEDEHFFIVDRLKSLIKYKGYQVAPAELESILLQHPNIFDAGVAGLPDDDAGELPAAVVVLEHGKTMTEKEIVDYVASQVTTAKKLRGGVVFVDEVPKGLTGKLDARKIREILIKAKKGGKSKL
# [10] = test system: Wnt5a (protein binding on small-molecule microarray); assay: small molecules binding Wnt5a protein – biophysical, small-molecule microarray, 635/667 nm fluorescence, primary screen (AID 1142); settings: 635 nm fluorescence, higher = more signal;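 note: fluorescence read at 667 nm with signal to noise per printed feature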
# [11] = ATP-based viability of Huh7 replicon cells – cell-based, CellTiter-Glo luminescence, basal, 48 h, cytotoxicity control for HCV replication inhibitor project, primary screen (AID 1143); settings: higher = more signal, called active from +8 up or from −8 down;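 note: Huh7 hepatoma cells carrying a hepatitis C replication reporter with no stimulus; test concentration not given here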
# [12] = Pseudomonas biofilm growth suppression – PAO1 strain, BacTiter-Glo luminescence, LB-PBS, primary screen (AID 1144); settings: P. aeruginosa PAO1 biofilm, 12 h, higher = more signal
# [13] = basal CRE-LacZ reporter activity in PC12 – cell-based, unstimulated, primary screen (AID 1145); settings: no forskolin, luminescence, 4.5 h, higher = more signal, called active from +8 up or from −8 down
# [14] = forskolin-driven CRE-LacZ activity in PC12 – cell-based, CRE-LacZ reporter, forskolin-stimulated, primary screen (AID 1146); settings: luminescence, 4.5 h, higher = more signal, called active from +8 up or from −8 down;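 note: PC12 cells with 6xCRE LacZ reporter stimulated by forskolin 10 µM; beta-galactosidase reporter signal reflecting CREB driven transcription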
# [15] = molecular target: Streptavidin (Streptomyces avidinii) (UniProt P22629); assay: compounds binding control protein streptavidin – biophysical, small-molecule microarray, 635/667 nm fluorescence, artefact control for SMM compound annotation, primary screen (AID 1147); settings: higher = more signal;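 note: signal reflects streptavidin binding to arrayed compounds as a control protein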
# Streptavidin (Streptomyces avidinii), sequence (P22629 whole entry, looked up): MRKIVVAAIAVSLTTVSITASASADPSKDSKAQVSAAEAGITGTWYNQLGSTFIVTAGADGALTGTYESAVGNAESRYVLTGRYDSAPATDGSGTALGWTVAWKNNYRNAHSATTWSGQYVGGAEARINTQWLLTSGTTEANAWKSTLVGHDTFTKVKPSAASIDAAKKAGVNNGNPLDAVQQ
# [16] = probe aInhba binding on compound microarray – biochemical, small-molecule microarray, 635/667 nm fluorescence, primary screen (AID 1148); settings: higher = more signal;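 note: score merges 667nm spot fluorescence with signal-to-noise for antibody binding to printed compounds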
# Torsin-1A (Homo sapiens) [17] = molecular target: Torsin-1A (Homo sapiens) (UniProt O14656); assay: TOR1A wild-type binding on microarray – cell lysate, small-molecule microarray, lysate, 635/667 nm, primary screen (AID 1149); settings: COS7 hTOR1A-WT lysate, 635 nm fluorescence, higher = more signal
# Torsin-1A (Homo sapiens), sequence (O14656 whole entry, looked up): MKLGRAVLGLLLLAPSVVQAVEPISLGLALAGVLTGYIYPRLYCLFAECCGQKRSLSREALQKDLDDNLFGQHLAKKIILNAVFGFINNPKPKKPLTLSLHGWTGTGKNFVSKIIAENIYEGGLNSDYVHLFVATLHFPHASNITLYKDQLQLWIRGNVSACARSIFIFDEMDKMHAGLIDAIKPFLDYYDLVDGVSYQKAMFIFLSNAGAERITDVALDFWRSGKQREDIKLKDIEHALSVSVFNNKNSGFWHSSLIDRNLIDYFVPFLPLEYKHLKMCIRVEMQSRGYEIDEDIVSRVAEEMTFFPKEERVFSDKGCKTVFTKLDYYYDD
# Torsin-1A (Homo sapiens) [18] = molecular target: Torsin-1A (Homo sapiens) (UniProt O14656); assay: torsin A mutant lysate binding on microarrays – cell lysate, small-molecule microarray, COS7 lysate, 635/667 nm fluorescence, primary screen (AID 1150); settings: COS7 hTOR1A mutant lysate, 635 nm fluorescence, higher = more signal;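 note: score pools 667 nm emission and signal to noise measuring lysate protein binding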
# [19] = test system: Sonic hedgehog protein (Shh); assay: Sonic hedgehog microarray binding compounds – biochemical, small-molecule microarray, 635/667 nm fluorescence, primary screen (AID 1151); settings: 635 nm fluorescence, higher = more signal;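 note: Shh protein binding to compounds spotted on small-molecule microarray slides; score combines spot fluorescence intensity with signal-to-noise across triplicate slides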
SMILES,composite z-score [1],composite z-score [2],composite z-score [3],composite z-score [4],composite z-score [5],composite z-score [6],z-score [7],composite z-score (Lefty1),composite z-score [8],z-score [9],composite z-score [10],z-score [11],z-score [12],z-score [13],z-score [14],composite z-score [15],composite z-score [16],composite z-score (Torsin-1A (Homo sapiens) [17]),composite z-score (Torsin-1A (Homo sapiens) [18]),composite z-score [19]
O=C1C2C=CC(C(O)c3ccc(B(O)O)cc3)N(Nc3ccc([N+](=O)[O-])cc3)C2C(=O)N1c1ccccc1 (stereo not given),0.359,1.21,-0.164,0.843,1.13,0.284,0.0898,0.284,1.11,0.491 (inactive),0.263,-0.307 (inactive),-0.0903 (inactive),-1.07 (inactive),-2.26 (inactive),0.759,0.0785,0.363,0.286,0.221
C=C(/C(=C/C[C@@H](OC(C)=O)c1ccc(CO)o1)c1cnc2ccccc2c1)C(C)C,0.452,1.23,0.88,0.594,1.4,1.9,-0.527,1.37,0.463,-3.13 (inactive),1.3,-0.136 (inactive),-0.171 (inactive),0.159 (inactive),-0.731 (inactive),0.17,-0.0448,2.14,0.619,2.04
CCN(CC)c1ccc(N2CC=CC34O[C@@H]5C=CCCOC(=O)C5[C@H]3C(=O)N(CCCO)[C@@H]4C2=O)cc1 (stereo not given in full),-1.26,-1.14,0.585,-1.33,-0.0464,-0.175,0.185,0.108,-1.19,-0.546 (inactive),-0.0601,-2.8 (inactive),-0.657 (inactive),0.0605 (inactive),-1.14 (inactive),-0.619,0.0051,-0.143,-0.419,0.327
CC(=O)NCCCC[C@@H]1NC(=O)[C@@H]2C[C@H](C(=O)NCCCCCC[N+](C)(C)C)[C@H](c3cccc(OCCO)c3)N2C1=O,2.89,1.17,0.202,0.416,1.39,1.69,-0.972,1.26,0.548,0.364 (inactive),0.505,-0.134 (inactive),-0.445 (inactive),-0.947 (inactive),-0.75 (inactive),-0.206,-0.0425,0.964,1.43,2.04
O=P(NCC1(CC2(c3ccccc3)CO2)CC1)(c1ccccc1)c1ccccc1 (stereo not given),0.618,0.376,0.338,-1.05,-1.23,-1.36,1.11,-2.28,-0.0073,1.33 (inactive),-0.402,-0.814 (inactive),0.318 (inactive),0.197 (inactive),1.13 (inactive),-0.767,-0.0448,-0.87,-0.754,-1.41
CCCC[C@H]1C[C@@H]1[C@@H]1N(P(=O)(c2ccccc2)c2ccccc2)[C@](CO)(c2ccccc2)CC12CC2,0.108,1.12,0.737,0.936,0.156,-1.11,-1.75,-0.519,0.434,2.75 (inactive),0.326,-3.16 (inactive),0.76 (inactive),-0.561 (inactive),-1.24 (inactive),1.15,0.0403,-0.57,0.515,-1.36
COc1ccc(CCNC(=O)[C@@]2(C)c3ccccc3C(=O)N(Cc3ccccc3)[C@H]2c2ccc(CO)cc2)cc1,1.01,1.29,0.652,1,1.45,1.42,-1.72,1.57,0.62,1.11 (inactive),0.968,-5.28 (inactive),-2.01 (inactive),0.208 (inactive),0.303 (inactive),1.3,0.122,2.07,1.67,2.16
COc1ccccc1CN1C(=O)c2ccccc2[C@](Cc2ccccc2I)(C(=O)NC2CC2)[C@@H]1c1ccc(CO)cc1,1.74,1.26,0.646,0.987,1.32,1.55,1.16,1.16,0.52,0.985 (inactive),0.811,-4.58 (inactive),-0.0735 (inactive),0.324 (inactive),-0.572 (inactive),0.662,0.0374,0.427,0.71,2.06
C=CCNC(=O)[C@H]1[C@@H]2C(=O)O[C@@H](c3ccccc3)[C@@H](c3ccccc3)N2[C@@H](c2ccc(O)cc2)[C@]12C(=O)Nc1ccc(C#Cc3ccc(OC)cc3)cc12,0.194,1.22,0.403,0.789,1.16,1.13,-0.769,0.597,0.278,0.153 (inactive),0.555,-3.44 (inactive),-0.182 (inactive),-0.141 (inactive),0.468 (inactive),0.252,-0.0523,0.11,0.117,0.667
O=C1O[C@H](c2ccccc2)[C@H](c2ccccc2)N2[C@H]1[C@@H](C(=O)Nc1nc3ccccc3s1)[C@]1(C(=O)Nc3ccc(C#CC4=CCCCC4)cc31)[C@H]2c1ccc(OCCO)cc1,1.62,1.18,0.148,0.831,1.12,0.579,-2.24,0.077,0.916,-3.28 (inactive),0.706,-1.3 (inactive),-0.711 (inactive),0.128 (inactive),0.205 (inactive),1.73,0.417,0.0608,0.407,0.598
